Test results taken from PubChem BioAssay AID504333 (National Center for Advancing Translational Sciences (NCATS), 2011).
Screen size: about 360,000 compounds; about 16,000 (4.4%) were called active. Entries that show only a call come without a potency. Roughly 9% stayed inconclusive and do not appear here. Calls come from the whole dose curve; as a rule, active = well fitted inhibition curve with a large enough effect; inconclusive = small, poorly fitted or top-dose-only effect; inactive = no such curve, though single readings can be large or run the other way. The full list was thinned out, with actives kept by preference.
Note: nearly all actives have a fitted effect of over 60% in size.
Potency is the fitted concentration of half-maximal effect.

The compounds below were run against Bromodomain adjacent to zinc finger domain protein 2B (Homo sapiens) (UniProt Q9UIF8) (assay: qHTS Assay for Inhibitors of BAZ2B). Settings: AlphaScreen BAZ2B-H3K14Ac peptide displacement; series mostly up to 114 µM.
Chain of Bromodomain adjacent to zinc finger domain protein 2B (Homo sapiens) (Q9UIF8 whole entry, looked up, the tested form may be a part): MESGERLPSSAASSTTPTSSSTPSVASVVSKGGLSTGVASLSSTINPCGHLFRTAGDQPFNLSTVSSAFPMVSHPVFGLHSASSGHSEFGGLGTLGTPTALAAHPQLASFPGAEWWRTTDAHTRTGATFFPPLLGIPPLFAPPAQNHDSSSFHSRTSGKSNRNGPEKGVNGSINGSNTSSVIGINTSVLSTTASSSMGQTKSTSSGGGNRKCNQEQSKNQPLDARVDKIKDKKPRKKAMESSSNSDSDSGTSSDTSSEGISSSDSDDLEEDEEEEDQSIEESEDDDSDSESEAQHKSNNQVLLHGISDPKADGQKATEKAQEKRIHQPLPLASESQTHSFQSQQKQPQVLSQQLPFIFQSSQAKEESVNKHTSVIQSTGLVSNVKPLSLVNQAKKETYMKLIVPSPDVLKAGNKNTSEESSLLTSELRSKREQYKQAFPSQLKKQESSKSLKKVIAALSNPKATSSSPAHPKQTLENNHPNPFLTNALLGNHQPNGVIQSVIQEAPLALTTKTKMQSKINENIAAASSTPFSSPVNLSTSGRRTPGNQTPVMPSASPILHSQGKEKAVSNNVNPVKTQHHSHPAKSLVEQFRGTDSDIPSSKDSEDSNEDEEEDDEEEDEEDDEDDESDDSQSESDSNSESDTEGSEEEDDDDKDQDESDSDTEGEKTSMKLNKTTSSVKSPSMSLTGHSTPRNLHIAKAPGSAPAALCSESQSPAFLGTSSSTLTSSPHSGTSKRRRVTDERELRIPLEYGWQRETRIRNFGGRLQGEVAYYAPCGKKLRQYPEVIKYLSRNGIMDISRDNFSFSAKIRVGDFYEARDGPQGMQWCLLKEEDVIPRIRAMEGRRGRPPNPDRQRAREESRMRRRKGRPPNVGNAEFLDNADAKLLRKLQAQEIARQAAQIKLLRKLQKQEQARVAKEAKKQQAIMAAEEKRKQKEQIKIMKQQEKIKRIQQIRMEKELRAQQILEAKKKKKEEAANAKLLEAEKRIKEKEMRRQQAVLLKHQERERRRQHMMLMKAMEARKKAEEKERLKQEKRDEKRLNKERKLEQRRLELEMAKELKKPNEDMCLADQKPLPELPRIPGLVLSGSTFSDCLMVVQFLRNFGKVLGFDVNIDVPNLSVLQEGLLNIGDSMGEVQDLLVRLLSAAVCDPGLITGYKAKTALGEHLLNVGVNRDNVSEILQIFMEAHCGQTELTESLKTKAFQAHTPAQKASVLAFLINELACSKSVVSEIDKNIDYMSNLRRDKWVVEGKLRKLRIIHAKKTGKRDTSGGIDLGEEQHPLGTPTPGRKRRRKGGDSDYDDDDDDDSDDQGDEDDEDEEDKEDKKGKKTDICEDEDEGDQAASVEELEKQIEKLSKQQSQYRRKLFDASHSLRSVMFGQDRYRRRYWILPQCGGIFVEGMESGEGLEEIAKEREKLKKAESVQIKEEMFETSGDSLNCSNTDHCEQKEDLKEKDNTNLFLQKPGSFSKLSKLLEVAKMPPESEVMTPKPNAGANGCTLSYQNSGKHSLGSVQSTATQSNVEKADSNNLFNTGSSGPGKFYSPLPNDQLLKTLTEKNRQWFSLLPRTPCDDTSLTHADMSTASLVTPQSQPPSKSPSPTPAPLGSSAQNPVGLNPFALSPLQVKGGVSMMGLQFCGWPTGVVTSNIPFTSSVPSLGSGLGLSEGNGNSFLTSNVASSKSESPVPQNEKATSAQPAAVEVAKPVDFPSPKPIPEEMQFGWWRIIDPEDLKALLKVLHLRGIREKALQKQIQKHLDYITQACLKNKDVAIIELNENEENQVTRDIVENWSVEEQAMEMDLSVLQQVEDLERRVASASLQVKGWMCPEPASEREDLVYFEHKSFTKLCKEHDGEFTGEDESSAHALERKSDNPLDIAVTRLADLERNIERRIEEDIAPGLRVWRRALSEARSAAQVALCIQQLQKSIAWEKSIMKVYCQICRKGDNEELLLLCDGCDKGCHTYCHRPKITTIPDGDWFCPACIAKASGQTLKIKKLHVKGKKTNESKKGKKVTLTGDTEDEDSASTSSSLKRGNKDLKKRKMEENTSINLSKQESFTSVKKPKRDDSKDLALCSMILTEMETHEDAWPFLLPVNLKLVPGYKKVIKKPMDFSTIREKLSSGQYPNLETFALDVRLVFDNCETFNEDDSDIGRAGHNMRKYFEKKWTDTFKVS
Outline: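 Complex of BAZ2B and biotin-H3K14Ac (50 nM apiece) forms over 30 min at RT, then faces library compounds up to 110 uM for another 30 min; AlphaScreen beads added, 20 min dark incubation, luminescence read.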
With `Cc1ccc(NC(=O)c2ccc(CN3CC(=O)N4CCCCC4C3=O)cc2)c(Cl)c1` (centres undefined) the Potency was “inactive”.
For `Cc1ccc(NC(=O)CC2S/C(=N/N=C3\CCCc4ccccc43)NC2=O)cc1` (centres undefined), the Potency was “inactive”.
`CSc1nnc(SCc2nc3sc(C(=O)O)c(C)c3c(=O)[nH]2)s1` was tested, and the Potency was 50.1 µM (active).
With `Cc1ccccc1C(=O)Nc1sc2c(c1C(=O)N1CCC(C)CC1)CCCC2` the Potency was “inactive”.
`O=C(CCn1ccc2cc(S(=O)(=O)N3CCCC3)ccc21)NCc1cccc(Cl)c1` was tested, and the Potency was “inactive”.
In the case of `CC(C)(C)c1ccc(S(=O)(=O)Nc2ccc(O)c(Sc3nc4ccccc4s3)c2)cc1`, the Potency is reported as “inactive”.
For `N#Cc1nc(-c2cccc3ccccc23)oc1N`, the Potency was “inactive”.
With `CCOc1ccc(-c2cc3nc(C4CCN(C(=O)OC(C)(C)C)CC4)c(C(=O)Nc4cccc(CC)c4)cn3n2)cc1` the Potency was “inactive”.
With `Brc1ccccc1C1Nc2cccc3cccc(c23)N1` the Potency was 44.7 µM (active).
For `CCc1ccc(OCC2c3cc(OC)c(OC)cc3CCN2C(C)=O)cc1` (centres undefined), the Potency was “inactive”.
For `CC(C)c1ccc(NC(=O)c2cc(S(=O)(=O)N3CCc4ccccc4C3)ccc2F)cc1`, the Potency was “inactive”.
In the case of `O=C1N/C(=C/c2cccs2)C(=O)N1Cc1ccc(F)cc1`, the Potency is reported as “inactive”.
For `Cc1ccc(C(=O)Nc2ccccc2F)cc1S(=O)(=O)N1CCOCC1`, the Potency was “inactive”.
In the case of `CCc1cccc(NC(=O)CSc2nccn2C)c1`, the Potency is reported as “inactive”.
For `CCCCCCC(=O)Nc1nc(C)c(-c2csc(Nc3cccc(OC)c3)n2)s1`, the Potency was 50.1 µM (active).
`Cc1ccc(-c2cnc(C3CC3)o2)cc1S(=O)(=O)Nc1cccc(C)c1C` was tested, and the Potency was “inactive”.
With `O=C(COc1ccccc1Cl)Nc1ccc2nc(SCC(=O)N3CCCC3)sc2c1` the Potency was “inactive”.
For `Cc1cccc(N=Nc2c(C)[nH]n(-c3ccccc3)c2=O)c1`, the Potency was 3.16 µM (active).
With `Cc1ccc(Oc2c(C(F)(F)F)oc3c(CN4CCCCC4)c(O)ccc3c2=O)cc1` the Potency was “inactive”.
In the case of `C#CCN(N(C)c1ncc(C(F)(F)F)cc1Cl)S(=O)(=O)c1ccc2ccccc2c1`, the Potency is reported as “inactive”.
With `CCOc1ccc2nc(N3CCCC(C(=O)Nc4cc(C)ccc4C)C3)sc2c1` (centres undefined) the Potency was “inactive”.
With `CCn1c(=O)c(=O)n(CC)c2cc(N3CCCCC3)c(NC(=O)c3cccc(F)c3)cc21` the Potency was “inactive”.
With `CSC1=N/C(=C\C=C\c2cccs2)C(=O)S1` the Potency was 11.2 µM (active).
In the case of `COc1cccc(CNC(=O)C(=O)NCC(c2cccs2)S(=O)(=O)c2ccccc2)c1` (centres undefined), the Potency is reported as “inactive”.
In the case of `Cc1ccccc1Cn1nc(C)c(NC(=O)c2cc(-c3ccc(F)cc3)on2)c1C`, the Potency is reported as “inactive”.
`O=c1ccc2c(-c3ccccc3S(=O)(=O)O)c3ccc(O)c(O)c3oc-2c1O` was tested, and the Potency was 1 µM (active).
`CC(=O)c1ccc(NC(c2ccc(F)cc2)c2nnc(-c3ccccc3)o2)cc1` (centres undefined) was tested, and the Potency was “inactive”.
For `COc1cc(NC(=O)CCn2nc(C)cc2C)cc(OC)c1OC`, the Potency was “inactive”.
With `CCOc1ccccc1CNC(=O)Nc1cn(CC(C)C)c(=O)c2ccccc12` the Potency was “inactive”.
In the case of `O=C(O)c1ccccc1NC(=O)c1ccccc1-c1ccccc1C(=O)O`, the Potency is reported as “inactive”.
With `COc1ccc(-c2nc(SCC(=O)N3CCCCC3C)n[nH]2)cc1` (centres undefined) the Potency was “inactive”.
`CC1=C(C(=O)OCC(C)C)C(c2ccc(OCc3ccccc3)cc2)N2C(=O)CCSC2=N1` (centres undefined) was tested, and the Potency was “inactive”.
In the case of `O=C(NC1CCCCC1)C1CCCN(S(=O)(=O)c2ccc(Br)s2)C1` (centres undefined), the Potency is reported as “inactive”.
`Cc1cc(-c2csc(N)n2)c(C)n1-c1ccccc1` was tested, and the Potency was 44.7 µM (active).
In the case of `CCCOc1ccc(NC(=O)CC2C(=O)N(c3ccccc3)C(=O)N2Cc2ccco2)cc1` (centres undefined), the Potency is reported as “inactive”.
In the case of `Cc1c(Br)c([N+](=O)[O-])nn1C(C)C(=O)Nc1nccs1` (centres undefined), the Potency is reported as 79.4 µM (active).
With `Fc1ccc(-c2nc(Nc3cccc(Cl)c3)nc3c2COc2ccccc2-3)cc1` the Potency was “inactive”.
In the case of `CCN1/C(=C/C(=S)Nc2ccccc2)Sc2ccccc21`, the Potency is reported as 22.4 µM (active).
`O=C(CCc1ccccc1)NCCc1cccs1` was tested, and the Potency was “inactive”.
In the case of `CCOC(=O)C1=C(C)N=C2c3ccccc3C(=O)C2C1c1ccc(Br)cc1` (centres undefined), the Potency is reported as 22.4 µM (active).
`COCCNC(=S)N/N=C/c1c(C)[nH]c2ccccc12` was tested, and the Potency was “inactive”.
With `Cc1c(Cl)cnc(NC(=O)COC(=O)c2ccc(S(=O)(=O)NCc3ccco3)cc2)c1Cl` the Potency was 50.1 µM (active).
`COc1cccc(NC(=O)CN(C)C(=O)/C=C/c2cn(-c3ccccc3)nc2-c2cccs2)c1` was tested, and the Potency was “inactive”.
For `Cc1c(C(=O)Nc2cccc(Cl)c2)oc2ccc(S(=O)(=O)N3CCOCC3)cc12`, the Potency was “inactive”.
With `O=C(Cc1ccc(Cl)cc1)NC(=S)Nc1ccccc1O` the Potency was “inactive”.
`Cc1ccc(CN(C(=O)c2ccccc2[N+](=O)[O-])c2ccccn2)cc1` was tested, and the Potency was “inactive”.
`COc1ccc(C)cc1Nc1nc(C)nc2c1oc1ccccc12` was tested, and the Potency was “inactive”.
For `Cc1cccc(C(=O)OCC(=O)Nc2ccc(F)cc2)c1`, the Potency was “inactive”.
For `Cc1nc2ccn(Cc3cccs3)c(=O)c2cc1C(=O)NCc1ccc(Cl)cc1`, the Potency was “inactive”.
In the case of `COc1ccc(NC(=O)CSc2nc(N)c(-c3ccccc3)c(=O)[nH]2)cc1`, the Potency is reported as “inactive”.
`CC(=O)c1sc(N/N=C\c2ccc(C)cc2)nc1C` was tested, and the Potency was “inactive”.
`CCOC(=O)N1CCN(CC(=O)Nc2ccc(F)cc2)CC1` was tested, and the Potency was “inactive”.
With `COC(=O)c1ccc(NC(=O)CCc2c(C)nc3c(c(C)nn3-c3ccc(C)cc3)c2C)cc1` the Potency was “inactive”.
With `Cc1ccc(CN2CCC(CNC(=O)c3cnn(-c4ccccc4Cl)c3C3CCN(C(=O)OC(C)(C)C)CC3)CC2)cc1` the Potency was “inactive”.
`COc1ccc(NC(=O)CSC2=Nc3ccccc3C3=NC(CC(=O)NCc4ccccc4OC)C(=O)N23)cc1Cl` (centres undefined) was tested, and the Potency was “inactive”.
For `CCc1ccc(NC(=O)CCS(=O)(=O)c2cc3c(cc2Cl)NC(=O)CO3)cc1`, the Potency was “inactive”.
For `Cc1cc(C)cc(NS(=O)(=O)c2cc3c(cc2C)NC(=O)CO3)c1`, the Potency was “inactive”.
In the case of `O=C(NCCCN1CCOCC1)c1cc2c(s1)CCC2`, the Potency is reported as “inactive”.
For `CCn1c2ccccc2c2cc(NC(=O)CNC)ccc21`, the Potency was 56.2 µM (active).
For `COc1ccc(N2CCN(C(=O)C3CCCN(C(=O)c4cc5sccc5n4C)C3)CC2)cc1` (centres undefined), the Potency was 39.8 µM (active).
For `COc1cccc(NC(=O)Nc2ccc3c(c2)N(C)C(=O)c2ccccc2S3)c1`, the Potency was “inactive”.
In the case of `COc1ccccc1N1CCN(c2ccc([N+](=O)[O-])nc2)CC1`, the Potency is reported as “inactive”.
For `Cc1cccc(Cn2cnc3c(N)c(C)c(C)cc32)c1`, the Potency was 56.2 µM (active).
In the case of `Cc1cc(/C=N/Nc2ccc([N+](=O)[O-])cn2)c(C)n1-c1cccc(C(=O)O)c1`, the Potency is reported as 44.7 µM (active).
In the case of `CCOc1ccc(C(NC(=O)c2cc(OC)c(OC)c(OC)c2)c2cc(Cl)c3cccnc3c2O)cc1` (centres undefined), the Potency is reported as “inactive”.
For `COC(=O)[C@H]1[C@H]2C[C@H]3c4[nH]c5ccccc5c4CCN3C[C@@H]2CC[C@@H]1O`, the Potency was “inactive”.
In the case of `C#CCOCCOCCOCCNc1nc(N2CCN(C(=O)[C@H](CCC(=O)O)n3cc(C(N)CO)nn3)CC2)nc(N2CCN(C(=O)[C@H](CCCCN)n3cc(C(N)CC(C)C)nn3)CC2)n1` (some centres undefined), the Potency is reported as 44.7 µM (active).
With `COc1ccc(CNC(=O)c2cc3cccc(OC)c3oc2=O)cc1` the Potency was “inactive”.
`CCOC(=O)C1CCN(S(=O)(=O)c2cc(F)ccc2OC)CC1` was tested, and the Potency was “inactive”.
With `CCOc1ccc(-n2c(SCC(=O)NCc3ccccc3)nc3n[nH]c(C)c3c2=N)cc1` the Potency was “inactive”.
For `Cc1ccc(NC(=O)CCN2C(=O)c3ccccc3C2=O)cc1C`, the Potency was “inactive”.
In the case of `Cc1oc2ncnc(N3CCCCC3)c2c1C(=O)N1CCN(c2cccc(Cl)c2)CC1`, the Potency is reported as “inactive”.
With `Cc1ccc(NC(=O)CN2C(=O)CC(C)Sc3ccccc32)c(C)c1` (centres undefined) the Potency was “inactive”.
In the case of `Cc1cccc(CCNC(=O)c2ccc3c(c2)nc2n3CCC(C)C2)c1` (centres undefined), the Potency is reported as “inactive”.
`C#CC(CCN1CCCCC1)(OC)c1ccccc1` (centres undefined) was tested, and the Potency was “inactive”.
With `Cc1ccsc1C(=O)NCCc1ccco1` the Potency was 56.2 µM (active).
`COc1ccccc1-c1ccnc2[nH]n(-c3ccccc3)c(=O)c12` was tested, and the Potency was “inactive”.
In the case of `S=C(Nc1cccc(Cl)c1)Nc1ccc2c(c1)OCCO2`, the Potency is reported as “inactive”.
In the case of `COc1ccc(Cl)cc1NC(=O)CCn1c(=O)c2cccn2c2ccccc21`, the Potency is reported as “inactive”.
`CC(=O)c1ccc(NC(=O)CCc2nc(-c3ccc(C)cc3)no2)cc1` was tested, and the Potency was “inactive”.
In the case of `COc1cccc(/C=C2/SC(=S)N(CC(=O)NC3C=CS(=O)(=O)C3)C2=O)c1` (centres undefined), the Potency is reported as “inactive”.
With `COc1ccc(N2CCN(c3ccc([N+](=O)[O-])cc3Cl)CC2)cc1` the Potency was 10 µM (active).
`CC(=O)NCc1ccc(-c2csc(NC(=O)CCCc3nc4ccccc4c(=O)[nH]3)n2)cc1` was tested, and the Potency was “inactive”.
`CCCN(CCC)C(=O)C(Cc1ccccc1)NS(=O)(=O)c1ccc2c(c1)c(=O)n(C)c(=O)n2C` (centres undefined) was tested, and the Potency was “inactive”.
`COc1ccc(NC(=O)CN2CCCN(Cc3ccccc3)S2(=O)=O)cc1` was tested, and the Potency was “inactive”.
With `CCOC(=O)c1cc(-c2ccc(OC)c(S(=O)(=O)Nc3ccc(OC)cc3OC)c2)on1` the Potency was “inactive”.
In the case of `COc1ccc(N2CCN(S(=O)(=O)CCNC(=O)C(c3ccccc3)c3ccccc3)CC2)cc1`, the Potency is reported as “inactive”.
For `COCCNC(=S)N1CCN(C)CC1`, the Potency was 39.8 µM (active).
With `CCC(=O)N1c2ccccc2CC1C(=O)N1CCN(c2cccc(OC)c2)CC1` (centres undefined) the Potency was “inactive”.
`COc1ccc(C(=O)C2CCCN(Cc3ccc4nonc4c3)C2)c(C)c1` (centres undefined) was tested, and the Potency was “inactive”.
`COc1ccc(NS(=O)(=O)c2cc3c4c(c2)CC(=O)N4CCC3)cc1Cl` was tested, and the Potency was “inactive”.
For `CC1=Nc2cc(C(=O)N3CCC(C)CC3)ccc2Sc2ccc(Cl)cc21`, the Potency was “inactive”.
`CCc1nnc(NC(=O)c2cc(S(=O)(=O)N3CCCCC3)ccc2C)s1` was tested, and the Potency was “inactive”.
`CCOC(=O)c1cnc2c(C)cc(C)cc2c1Nc1ccc(N2CCOCC2)cc1` was tested, and the Potency was 7.08 µM (active).
With `Cc1cc(/C=N/n2cnnc2)c(C)n1-c1cccc(C(=O)O)c1` the Potency was 35.5 µM (active).
In the case of `O=C(O)c1ccccc1N=N/C(=N/Nc1cc(S(=O)(=O)O)ccc1O)c1ccccc1`, the Potency is reported as 11.2 µM (active).
`Cc1ccc(-c2ccc(CCC(=O)O)n2-c2ccc(C(N)=O)cc2)cc1` was tested, and the Potency was “inactive”.
In the case of `COc1ccccc1CNC(=O)CCCn1c(=O)c2ccccc2n(CC(=O)Nc2ccc(C)cc2Cl)c1=O`, the Potency is reported as “inactive”.
With `O=C(C1CCC1)N1CCN(c2ccccc2)CC1` the Potency was “inactive”.
With `COc1cc(C(=O)Nc2ccc(OCc3cc(=O)n4ccc(C)cc4n3)cc2)cc(OC)c1OC` the Potency was “inactive”.
In the case of `O=C(Nc1nnc(C2CC2)s1)c1cc(Cl)sc1Cl`, the Potency is reported as “inactive”.
In the case of `COc1cc(OC)c(NC(=O)c2c3c(nn2C)-c2ccccc2SC3)cc1Cl`, the Potency is reported as “inactive”.
`C/C=C/c1ccc(OCCCCN2CCC(C)CC2)c(OC)c1` was tested, and the Potency was 35.5 µM (active).
In the case of `CCOC(=O)c1c(C)[nH]c(C)c1S(=O)(=O)N1CCC(C(=O)Nc2ccc(C)c(Cl)c2)CC1`, the Potency is reported as “inactive”.
